# NR3A LBD binder: binders of NR3A ligand-binding domain, primary screen, biophysical, differential scanning fluorimetry, uHTS; Glutamate receptor ionotropic, NMDA 3A (GRIN3A) ligand-binding domain; NR3A LBD differential scanning fluorimetry, Tm shift; 0% = protein alone, 100% = glycine-bound protein; Tm shift relative to glycine control, % at 25 µM; actives 2.5% (n = 340,000); AID 1259313, 2017;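 active means melting temperature shift of at least 10% of the positive control shift, at one fixed dose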
# FAS TE block: FAS thioesterase domain inhibitors, primary screen, biochemical, fluorescence intensity, uHTS | Fatty acid synthase (Homo sapiens), P49327 | recombinant FAS-TE, OMFH fluorogenic substrate, fluorescence endpoint | inhibition, % at 15 µM | actives 0.67% (n = 360,000) | AID 602261, 2012;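 active means compounds whose normalised, plate-corrected inhibition of enzyme fluorescence in the single-dose primary screen is 50% or more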;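 further: 0% = DMSO with enzyme and 100% = substrate without enzyme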
# rCAG RNA binder: binders of r(CAG) RNA repeats, primary screen, biochemical, fluorescence; actives 1.3% (n = 370,000); r(CAG) RNA repeat, TO-PRO-1 dye displacement fluorescence; inhibition, % at 3 µM;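 active means inhibition above the plate cutoff, the mean of all test compounds on that plate plus 3 SD, cut at about 35% in these data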;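 further: 0% = DMSO alone and 100% = 100 µM mitoxantrone as full dye displacement; higher means more dye released from RNA so lower well fluorescence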
# NadD block: inhibitors of S. aureus NadD, primary screen, biochemical, colorimetric, uHTS. purified NadD enzyme, colorimetric absorbance read-out. inhibition, % at 20 µM. actives 0.78% (n = 360,000). AID 602399, 2012; in the data active means inhibition above about 26%
# * marks the source's active call; other numbers are inactive results; / = not tested or not shown. Compounds with a hit are over-represented: about 4.3% of the library has one in this group of screens.
SMILES,NR3A LBD binder,FAS TE block,rCAG RNA binder,NadD block
Cc1nn(-c2ccccc2)c2sc(C(=O)NC3CCCCCC3)cc12,/,/,11,/
O=C(Nc1cccc(Cl)c1)OCCOC(=O)Nc1cccc(Cl)c1,29*,29,7,-6
CCCCNC(=S)N(C)/N=C/c1c(F)c(F)c(F)c(F)c1F,20*,31,-5,9
Fc1ccc2nc(-c3ccc(CN4CCC5(CC4)CNc4ccccc45)cc3)c(-c3ccccc3)nc2c1,/,/,11,/
CNc1nc2[nH]c(=O)c3c(c2s1)OC(N)=C(C#N)C3c1ccccc1 (centres undefined),0,-10,10,4
COc1ccc(CCN(Cc2cccs2)S(=O)(=O)c2ccc(F)cc2)cc1OC,/,/,3,/
COc1ccc(NC(=S)NC(=O)/C=C/c2cccs2)cc1,-2,0,-4,7
CCOc1ccc2nc(N/C(N)=N/C(=S)Nc3ccc(OC)cc3)nc(C)c2c1,27*,44,21,16
C[C@H](O)[C@@H]1C(=O)N2CCc3c([nH]c4c(-c5ccccc5)cccc34)[C@@H]2C[C@@H]1N(C)C(=S)NCCc1ccccc1,/,/,3,/
Oc1ccccc1C=NNC(=S)NN=Cc1ccccc1O,27*,49,27,2
Cc1ccc2nc(-c3ccc(NC(=O)CSc4ccccc4)cc3)[nH]c2c1,29*,-6,10,2
CC(=O)Nc1ccc(NC(=O)CSc2ncc(C(=O)Nc3ccc(F)cc3)c(=O)n2C)cc1,2,-8,3,0
O=C(CSc1nccc(-c2cccs2)n1)Nc1ccc(Cl)cc1,26*,31,4,-3
CCOc1cc(C(=S)N2CCOCC2)ccc1OS(=O)(=O)c1ccccc1,11*,14,-3,0
COC(=O)c1ccc(N)c2c(N)ccc(C(=O)OC)c12,/,/,6,/
COc1cccc(-c2noc(-c3cccnc3)n2)c1,1,-4,-4,-2
O=C(NCc1ccco1)C1CCCN(S(=O)(=O)c2ccc([N+](=O)[O-])cc2)C1 (centres undefined),/,/,1,/
O=c1oc([C@@H](O)c2ccccc2)cc2ccccc12,10*,-5,2,-4
CNc1nc2c3ccccc3n(C(C)=O)c2s1,18*,-2,4,-2
Cc1ccc(NC(NC(=O)c2cccs2)C(Cl)(Cl)Cl)cc1C (centres undefined),12*,27,2,-2
O=C(C(=O)N1CCC(CNS(=O)(=O)c2ccc(F)cc2)CC1)c1cc2ccccc2o1,/,/,8,/
FC(F)(F)Oc1ccc(Cn2ccc3ccc(-c4ccc5ccn(Cc6ccccc6)c5c4)cc32)cc1,/,/,13,/
CC(C)(CCC(=S)N1CCOCC1)c1ccccc1,11*,-2,-1,-4
COC(=O)[C@]12C[C@H](CC(=O)N3CCCC3)C(=O)N(Cc3ccco3)C1=C[C@H](C(C)C)O[C@@H]2C1CC1,/,/,-1,/
N#Cc1cc(-c2ccc(Cl)cc2)cnc1Sc1ccc(F)cc1,13*,35,-1,-6
SMILES,NR3A LBD binder,FAS TE block,rCAG RNA binder,NadD block
Cc1ccc(S(=O)(=O)Nc2ccc(Nc3ccccc3)cc2)cc1,24*,35,16,-11
CC(=O)c1ccc(NC(=O)Nc2cccc(Cl)c2)cc1,35*,9,13,-4
COc1ccc(NC(=S)NC(NC(C)=O)C(Cl)(Cl)Cl)c([N+](=O)[O-])c1 (centres undefined),-2,-9,3,-2
O=C(/C=C\Nc1ccc2c(c1)OCO2)c1ccccn1,35*,-8,2,-6
O=[N+]([O-])c1cc(Cl)cc(/C=N\Nc2ccccn2)c1O,-1,11,7,12
CC(OC(=O)c1cccc(S(=O)(=O)N2CCN(C)CC2)c1)C(=O)Nc1ccc(C(N)=O)cc1 (centres undefined),-1,-6,2,-2
CCCCS(=O)(=O)N1CCCc2nc(CC)c(CC)cc21,/,/,-1,/
COc1cccc(-c2nc3ccccc3c(=O)o2)c1,1,10,4,-6
COC(=O)C1CN(Cc2ccc(F)cc2)CCS(=O)(=O)N1Cc1ccc(C(F)(F)F)cc1 (centres undefined),/,/,-1,/
CC(Cl)C(=O)N1CCC(C(=O)NC2CCCc3ccccc32)CC1 (centres undefined),/,/,-1,/
COc1ccc(-c2oc3ccccc3c2C(=O)OCc2ccccc2OC)cc1,17*,33,7,2
COC(=O)c1ccc2nc(Nc3nc4c(F)cc(F)cc4s3)sc2c1,22*,1,15,22
O=C(Nc1ccc(Cl)cc1)Nc1nnc(SCc2ccc(Cl)cc2)s1,-2,-4,3,0
COc1cccc(NC(=O)CN2C(=O)C3(OCCCO3)c3ccccc32)c1,11*,-2,/,-9
O/N=C/c1cc(Br)ccc1OCc1ccccc1F,-34,-11,6,-12
COc1cccc(NC(=O)Nc2ccc(C(C)(C)C)cc2)c1,18*,18,3,-2
Cc1ccc(S(=O)(=O)n2ccc(-c3c(-c4ccccc4)noc3C)n2)cc1,/,/,-1,/
Nc1nc2c(ncn2[C@@H]2O[C@H](C(=O)N[C@H](Cc3ccccc3)C(=O)NC3CCCCC3)[C@@H](O)[C@H]2O)c(=O)[nH]1,/,/,3,/
COc1ccc(S[C@]2(C(=O)N3CCN(C(C)=O)CC3)CC(=O)N(C(=O)/C=C/c3ccccc3)[C@@H]2c2ccc(OC)cc2)cc1,/,/,16,/
O=C(CSc1nnnn1C1CCCCC1)Nc1ccc(F)cc1,18*,-8,2,-1
O=C(CN1C(=O)C2(OCCCO2)c2ccccc21)NCc1ccc(F)cc1,/,/,1,/
CC(C)c1ccc(C(CC(=O)c2ccc(Cl)cc2)C(=O)O)cc1 (centres undefined),1,29,45*,-2
O=C(Nc1cn(-c2ccccc2)nc1-c1ccc(Cl)cc1)c1ccccc1,7,29,4,-1
O=c1[nH]c(O)c(/C=C2\C=Nc3ccc(Br)cc32)[nH]1,42*,-4,12,1
NC(=O)c1c(/N=C/c2cccnc2)sc2c1CCCC2,11*,0,-8,8
SMILES,NR3A LBD binder,FAS TE block,rCAG RNA binder,NadD block
COc1ccc(C(=O)NC(=S)NNC(=O)c2ccc3ccccc3n2)cc1,11*,3,14,15
C/C(=N/Nc1ccc(C(=O)c2c(C)cc3ccccn23)cc1[N+](=O)[O-])c1ccc(O)cc1,11*,6,0,32*
CCOc1ccc(N=C2NC(=O)S/C2=C\c2ccc(N(C)C)cc2)cc1,-3,-140,1,37*
CC1CCN(S(=O)(=O)c2ccc(NC(=O)c3ccncc3)cc2)CC1,12*,0,-4,-5
COc1cccc(CNS(=O)(=O)c2cc3c(cc2Br)CC(C)N3C(C)=O)c1 (centres undefined),/,/,3,/
Cc1ncc(CO)c(/C=N/Nc2ccc(C(F)(F)F)cn2)c1O,27*,-1,3,-1
O=C1NC(=Nc2ccc(O)cc2)S/C1=C/c1ccco1,13*,-5,12,-3

# Screens deposited in PubChem BioAssay by several laboratories.
